HT1080-NT tox: qHTS for induction of synthetic lethality in tumor cells producing 2HG: qHTS for the HT-1080-NT fibrosarcoma cell line; 360,000 tested, 1.6% active; HT-1080-NT fibrosarcoma viability, CellTiter-Glo ATP luminescence, 48 h; Potency, µM (highest dose often 46.1 µM), for the others: at the top dose activity, negative = less viability, hits mostly cytotoxic; AID 686970, 2013;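 also: NT is the 2HG producing partner of a matched IDH1 knockdown line; potency is read from the fitted curve at half-maximal effect; 0% = DMSO-treated cells and -100% = media-only wells without cells; nearly all actives have a fitted effect of over 55% in size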
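Viability by CellTiter-Glo luminescence after 48 h compound exposure at 37C of HT-1080-NT cells (750/well, RPMI, 5% FBS). % activity scaled between DMSO wells and medium-only wells, then curve-fitted and categorized by curve class.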
HT1080 IDH1KD tx: qHTS for induction of synthetic lethality in tumor cells producing 2HG: qHTS for the HT-1080-IDH1KD cell line. HT-1080 IDH1 knockdown viability, ATP luminescence, 48 h. Potency, µM (top dose mostly 46.1 µM), for the others: top-dose activity, negative = toxicity, most hits filed as cytotoxic. 360,000 tested, 2% active. AID 686971, 2013;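 also: potency is read from the fitted curve at half-maximal effect; 0% = DMSO wells and -100% = cell-free medium wells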
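% activity derives from luminescence (CellTiter-Glo), normalised to DMSO and no-cell wells. HT-1080-IDH1KD cells, 750/well, had 48 h compound exposure at 37 °C.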
KB-V1 cytotox: qHTS assay for MDR1-selective chemotherapeutics: Primary screen using the drug-selected MDR subline cells KB-V1. 400,000 tested, 3.4% active. Potency, µM (titrated, usually from 46.1 µM), hits mostly cytotoxic. KB-V1 MDR cells viability, CellTiter-Glo, 72 h; also: potency is read from the fitted curve at half-maximal effect; nearly all actives have a fitted effect of over 60% in size
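Cytotoxicity via CellTiter-Glo luminescence after 72 h compound exposure at 37 degrees C. Cells: drug-selected KB-V1 line, DMEM phenol-red free plus 10% FBS. Compounds tested at multiple concentrations; normalized data fitted to concentration-effect curves.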
KB-3-1 cytotox: qHTS assay for MDR1-selective chemotherapeutics: Primary screen using the parental adenocarcinoma cell KB-3-1. Potency, µM (series often up to 46.1 µM), hits mostly cytotoxic. 400,000 tested, 1.4% active. KB-3-1 viability, CellTiter-Glo ATP luminescence, 72 h; also: potency is read from the fitted curve at half-maximal effect; nearly all actives have a fitted effect of over 60% in size
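Luminescent ATP read-out (CellTiter-Glo) measures survival of drug-naive KB-3-1 cells after 72 h compound exposure at 37 °C. Titration series was screened from lowest to highest concentration, with DMSO vehicle plates as background controls.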
IL1B secr inh: qHTS for Inhibitors of Inflammasome Signaling: IL-1-beta AlphaLISA Primary Screen | THP-1 LPS/ATP IL-1B secretion, AlphaLISA, 16 h; stronger effect = lower value | activity change, % at 57.5 µM | 360,000 tested, 4.7% active | AID 743279, 2014; in the data active = activity change below about -50%; inconclusive = mostly about -30% to -49%
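Secreted IL-1B measured by AlphaLISA bead assay after 16 h compound exposure of THP-1 cells; compounds (final up to 57.5 uM) added 1 h before LPS (250 ng/mL) and ATP (1.25 mM) stimulation; lower signal means less secretion.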
An asterisk follows results filed as active; i = inactive; u = inconclusive; x = no result given. A selection: hits, their analogues and other compounds. The true share with any hit is near 8.8%. Unless noted, calls follow the shape of the dose curve; as a rule, active = well fitted curve in the direction sought with a large enough effect; inconclusive = small, poorly fitted or top-dose-only effect, or another doubt; inactive = no such curve, though single readings can be large; an effect the other way counts as inactive or inconclusive. Unless noted, % is scaled to controls: 0 for no effect and ±100 for the full control effect.

SMILES	HT1080-NT tox	HT1080 IDH1KD tx	KB-V1 cytotox	KB-3-1 cytotox	IL1B secr inh
CCOc1ccc(NC(=O)CN2CCN(S(=O)(=O)c3ccc(OC)cc3)CC2)cc1	x	x	i	i	x
COc1ccc(Nc2nc(N3CCOCC3)nc(N3CCOCC3)n2)cc1	-5%	-4%	i	i	-10
COc1ccc(S(=O)(=O)N(C)C)cc1NC(=O)Cc1ccc(S(=O)(=O)N2CCOCC2)s1	-4%	-6%	i	i	-6
CN(C)c1ccc(Cc2cc3c(O)ccc(O)c3cc(Cc3ccc(N(C)C)cc3)c2=O)cc1	-1%	u	i	u	-113*
Cc1ccc(NC(=O)C(=O)NCC(c2ccc3c(c2)OCO3)N2CCN(C)CC2)cc1C (stereo not drawn)	x	x	i	i	x
CCn1c(SCc2ccccc2)nc2cc(S(N)(=O)=O)ccc21	-17%	0%	i	i	21
NC1=NC[C@H](Cc2ccc(O)cc2)N1CCCCC1CCCCC1	-24%	-28%	u	u	-58*
COc1ccc(C)c2sc(N(Cc3cccnc3)C(=O)CCc3ccccc3)nc12	x	x	i	i	x
Cc1ccc(NC(=O)CSC2=C(C#N)C(c3ccco3)CC(=O)N2)cc1 (stereo not drawn)	5%	-2%	u	u	-14
COc1ccc(COc2cc(-c3cccc(OC)c3)nc3ccc(NC(=O)c4ccc(Cl)cc4)cc23)cc1	u	u	i	u	104
CC1CCc2nc(-c3cc4ccc(O)cc4oc3=O)sc2C1 (stereo not drawn)	x	x	i	u	x
CC(=O)c1ccc(OCCCC(=O)Nc2ccc(C)c(S(=O)(=O)N(C)C)c2)cc1	1%	-9%	23µM*	21µM*	20
CCc1cccc(C)c1NC(=O)CN(C)S(=O)(=O)c1cccc2nsnc12	x	x	i	i	x
Cc1c(OCC(=O)NC2CC(C)(C)NC(C)(C)C2)ccc2c3c(c(=O)oc12)CCC3	-8%	-6%	i	i	-54*
O=C(N/N=C/c1ccccn1)c1ccc(NC(=O)c2cccc([N+](=O)[O-])c2)cc1	-14%	-16%	i	u	4
CCOC(=O)CN(Cc1ccccc1)S(=O)(=O)c1ccc(NC(C)=O)cc1	1%	u	15µM*	i	32
Cc1ccc2[nH]c(-c3ccccc3)cc(=O)c2c1	0.73µM*	1µM*	u	0.29µM*	70
COc1cc(OC)c(NC(=O)Cn2cnc3sc(C)c(S(=O)(=O)N4CCN(C)CC4)c3c2=O)cc1Cl	x	x	i	i	x
COCCNC(=O)C1(C)CCCN(Cc2cc(C(F)(F)F)ccc2Cl)C1 (stereo not drawn)	-1%	-4%	i	i	15
CCc1ccc(N2C(=O)CN(Cc3cc(OC)c(OC)c(OC)c3)C2=S)cc1	-13%	-9%	7.3µM*	i	-1
Cc1ccc(O)c(C(=O)/C=C/c2ccc3c(c2)OCCCO3)c1	u	u	i	i	-105*
COc1cc(/C=C2\SC(=O)N(CCN)C2=O)ccc1OS(=O)(=O)c1cc(C)ccc1C	u	u	i	i	-109*
Nc1nn(-c2ccccc2)c(N)c1N=Nc1ccc2c(c1)OCO2	18µM*	6.5µM*	3.3µM*	7.3µM*	-97*
CCCCCCC[C@@H](C/C=C/CCC(=O)N(C)C/C(=C/Cl)C/C(=C\C(=O)N1C[C@H](O)CC1=O)OC)OC	23µM*	u	i	i	-71*
O=C(CN1C(=O)CCC1=O)Nc1nc(-c2ccccn2)cs1	-8%	-1%	i	i	-22
Cn1nnnc1Sc1ncnc2scc(-c3cccc(Br)c3)c12	x	x	18µM*	7.3µM*	x
Cc1cc2cc(CN(Cc3nnnn3C3CCCCC3)CC3CCCO3)c(=O)[nH]c2cc1C (stereo not drawn)	5%	3%	u	i	-66*
COc1cccc(Oc2ccc(C(F)(F)F)cc2N)c1	-13%	-19%	i	i	-70*
Cc1ccc(C(=O)OCC(=O)N(Cc2ccccc2)C(C)C)cc1C	0%	-5%	21µM*	i	-5

High-throughput results (PubChem BioAssay)
